Test results as given in PubChem BioAssay AID463173 (ICCB-Longwood Screening Facility, Harvard Medical School, 2010).
Among all 52,000 compounds or so, about 4,300 (8.3%) were called active. No stated cut-off is given here; in the data, active means survival mostly below about 52% (no sharp cut-off); inactive means mostly above about 56%. Many of the other results were omitted from the sample, so actives are more common in it than they were.

These compounds were tested on DeltatarO mutant (assay: S. aureus survival, RN4220 and DeltatarO strains – OD600, teichoic acid synthesis inhibitors, primary screen (AID 463173)). Conditions: S. aureus RN4220 wild type/DeltatarO growth, OD600, 18 h, stronger effect = lower value, screened at 18.75 µg/mL (by protocol).

Compound	survival
CCOC(=O)CSc1nnc(COc2cccc(C)c2)o1	42% (active)
C#CCOc1ccc(C2C3=C(CCCC3=O)N(CCC(=O)O)C3=C2C(=O)CCC3)cc1	70% (inactive)
CC1CCN(C(=O)c2cc3c(=O)n(C)c4ccccc4c3s2)CC1	88% (inactive)
COc1cccc(Cn2c(=O)n(CCc3ccccc3)c(=O)c3c2c2cc(OC)ccc2n3C)c1	81% (inactive)
Cc1cc(C)cc(NC(=O)C2CCN(S(=O)(=O)c3ccc4c(c3)oc(=O)n4C)CC2)c1	95% (inactive)
Cc1ccc(Cl)cc1N1CCN(C(=O)Cn2ncc3c4ccccc4n(C)c3c2=O)CC1	54% (inactive)
COc1ccc(-c2nc3sc(CCNS(=O)(=O)c4ccccc4)c(C)n3n2)cc1	64% (inactive)
CCCSc1ncc(Cl)c(C(=O)N(Cc2ccc(Cl)cc2)Cc2ccco2)n1	39% (active)
COc1ccc(NC(=O)Cn2ccn(-c3ccc(C)c(C)c3)c(=O)c2=O)cc1Cl	72% (inactive)
CCOc1ccc(CNC(=O)CSc2c3c(nc4ccc(Cl)cc24)CCCC3)cc1	70% (inactive)
Cc1ccc(-c2cc(C(F)(F)F)n3nc(-c4ccc(Cl)cc4)cc3n2)cc1	51% (inactive)
CCn1cc(C(=O)N(C)Cc2ccccc2)c(=O)c2cc(S(=O)(=O)N3CCc4ccccc4C3)ccc21	65% (inactive)
CCN(c1cccc(C)c1)S(=O)(=O)c1cc(Br)cc2c1N(C(C)=O)C(C)C2 (stereo not given)	51% (active)
CCc1ccccc1Nc1ncnc2c1nc1n2CCCC1	94% (inactive)
COc1ccc(C(=O)NCc2ccc3c(c2)CCN3C(=O)c2ccc(C)cc2)cc1	82% (inactive)
N#C/C(=C/Nc1cccc2ccccc12)c1nc2ccccc2o1	54% (inactive)
COc1cc(C(=O)NCC(c2cccnc2)N2CCc3ccccc3C2)cc(OC)c1OC (stereo not given)	76% (inactive)
Cc1nn(C(C)C(=O)NCc2ccco2)c(=O)c2nn(-c3ccccc3)c(C)c12 (stereo not given)	37% (active)
CCC(=O)N1CCc2cc(Br)cc(S(=O)(=O)N3CCC(C(=O)Nc4cccc(C)c4)CC3)c21	80% (inactive)
CCc1nn2c(=O)cc(COC(=O)Cc3ccccc3)nc2s1	72% (inactive)
Cc1ccc(NC(=O)CCCn2c(=O)c3cccn3c3cccnc32)c(C)c1	87% (inactive)
CCOC(=O)Cc1c(C)nc2cc(-c3ccc(C(C)(C)C)cc3)nn2c1C	-4% (active)
CCCCOc1ccccc1C(=O)N(Cc1ccc(C)o1)C1CCS(=O)(=O)C1 (stereo not given)	71% (inactive)
COc1cccc(C(=O)Nc2nc(-c3nnn(-c4cc(C)ccc4C)c3C)ns2)c1	88% (inactive)
CCc1ccc(NC(=O)c2sc3nc4c(cc3c2N)CN(CC)CC4)cc1	49% (active)

Compound	survival
Cc1ccc(-n2nc(CO)c(C(=O)NC(C)c3ccccc3)n2)cc1C (stereo not given)	41% (active)
CCS(=O)(=O)c1ncc(Cl)c(C(=O)NCc2ccccc2)n1	50% (inactive)
CCOC(=O)C1CCN(C(=O)CSc2n[nH]c(-c3ccccc3)n2)CC1	97% (inactive)
Cc1ccc(-c2nc3nc(C)cc(N4CCN(c5cccc(C)c5C)CC4)n3n2)cc1	128% (inactive)
CCC(=O)N1CCc2cc(Br)cc(S(=O)(=O)CCC(=O)NCCc3ccc(Cl)cc3)c21	70% (inactive)
CC(C)(C)NC(=O)c1c(N)no[n+]1[O-]	92% (inactive)
Cc1nn(C)c2c1c(C(F)(F)F)cc(=O)n2C(C)C(=O)NCCc1ccc(Cl)cc1 (stereo not given)	81% (inactive)
CCc1ccc(-n2c(CCC(=O)O)ccc2-c2ccc(F)cc2)cc1	29% (active)
CCN(C(=O)Cn1cc(C(=O)c2ccc(F)cc2)c(=O)c2ccc(C)nc21)c1cccc(C)c1	71% (inactive)
CCOc1ccc(Cn2c(=O)sc3ccccc32)cc1	85% (inactive)
CCc1c(C)c2ccc(O)c(CN3CCN(c4ccc(OC)cc4)CC3)c2oc1=O	55% (inactive)
O=C(NCC(c1cccnc1)N1CCc2ccccc21)c1cccc(F)c1 (stereo not given)	44% (active)
COc1cccc(-n2cc(C(=O)OCc3ccc(Cl)cc3)c3ccccc3c2=O)c1	85% (inactive)
COc1cc(OC)cc(-c2nc3n(n2)C(c2ccccc2F)C(C(=O)Nc2cccnc2)=C(C)N3)c1 (stereo not given)	45% (active)
CC(C)(C)c1ccc(C(=O)Nc2cc(-c3nc4ccccc4o3)ccc2Cl)cc1	13% (active)
CCN(CC)C(=O)CSc1nc(-c2ccccc2)cc(-c2ccc(OC)cc2)c1C#N	45% (active)
COc1ccc(NC(=O)c2ccc3c(SCC(=O)O)c4c(nc3c2)CCCC4)c(OC)c1	55% (inactive)
Cc1cc2nc(-c3ccc(NC(=O)c4cc5ccccc5o4)cc3)oc2cc1C	51% (inactive)
O=C(NCc1ccc(Cl)cc1)C1CCCN(C(=O)c2cnn(-c3ccc(F)cc3)c2-n2cccc2)C1 (stereo not given)	73% (inactive)
O=C(Nc1ccc(Cl)cc1Cl)c1cc(S(=O)(=O)N2CCN(c3ccccc3F)CC2)ccc1F	102% (inactive)
CC(C)CN(CC(C)C)CC(O)Cn1cc(/C=C/C(=O)c2ccccc2)c2ccccc21 (stereo not given)	38% (active)
N#C/C(=C/c1ccc(-c2cccc(C(F)(F)F)c2)o1)C(=O)OC1CCCCC1	82% (inactive)
Cc1ccc(NC(=O)c2nc(S(=O)(=O)Cc3ccc(F)cc3)ncc2Cl)cc1C	84% (inactive)
c1ccc(-n2nc3ccc4nonc4c3n2)cc1	86% (inactive)
Cc1ccccc1C(=O)N1CCC(C(=O)Nc2ccc(F)cc2F)CC1	67% (inactive)

Compound	survival
COc1cccc(C(=O)N2CC(C)OC(C)C2)c1 (stereo not given)	65% (inactive)
Cc1ccc(NC(=O)/C(C#N)=C/c2cc(C)n(-c3ccc(Br)cc3)c2C)cc1C	65% (inactive)
Cc1ccccc1-c1nc2cc(NC(=O)COc3ccc(F)cc3)ccc2o1	56% (inactive)
COc1ccc(NC(=O)C2=C(C)Nc3ncnn3C2c2ccc[nH]2)cc1 (stereo not given)	94% (inactive)
O=C(CCC(=O)N1CC2CCCN2c2ccccc21)NCc1ccccc1 (stereo not given)	74% (inactive)
COc1ccc(OC)c(C2CC(=O)c3c([nH]c(C(=O)OC4CCC(C)CC4)c3C)C2)c1 (stereo not given)	81% (inactive)
CCC(=O)N1CCc2cc(S(=O)(=O)NC(C(=O)NCc3ccc(OC)cc3)C(C)C)ccc21 (stereo not given)	92% (inactive)
CCCC(=O)Nc1nc2ccc(S(C)(=O)=O)cc2s1	93% (inactive)
CC(=O)Nc1ccc2nc(SCCOc3ccccc3Cl)sc2c1	3% (active)
COc1cccc(CN2C(=O)c3ccccc3Sc3ccc(C(=O)N(C)Cc4ccccc4)cc32)c1	79% (inactive)
O=C(CC1COc2ccccc2O1)NCCc1ccccc1 (stereo not given)	87% (inactive)
COCCNc1nc(NCc2ccccc2OC)c2cnn(C)c2n1	69% (inactive)
COc1cccc(-n2c(=O)c3sc4ccccc4c3n(CC(=O)NC3CCCCC3)c2=O)c1	126% (inactive)
CC(C)COc1ccc(C(=O)Nc2scc(-c3ccc(Br)cc3)c2C(=O)OC(C)C)cc1	53% (inactive)
CC(=O)c1ccc(NC(=O)c2nc(-c3ccccc3)n(-c3ccc(Cl)cc3)n2)cc1	49% (active)
O=C(Nc1cccnc1)c1cc(-c2ccc(Cl)cc2)on1	61% (inactive)
Cc1ccc2c(=O)cc(C(=O)Nc3sc4c(c3C(=O)NCc3ccccc3)CCCC4)oc2c1C	89% (inactive)
CCOc1ccc(-c2cn(-c3ccc(OC)cc3)c(SCC(=O)Nc3ccccc3Cl)n2)cc1	99% (inactive)
CCOc1c(CC2C(=O)Nc3ccc(Br)cc32)cccc1OC (stereo not given)	102% (inactive)
COc1ccc2c(CNCc3ccc(C)o3)c(C(=O)O)n(Cc3ccccc3C)c2c1	96% (inactive)
O=C(N/N=C/c1ccc(F)cc1)c1ccc(NC(=O)C2CC2)cc1	105% (inactive)
CCN(CC)CCSc1nc2ccc(OC)cc2[nH]1	70% (active)
Cc1cccc(COc2ccc(-c3cc(C(F)(F)F)n4nc(C)cc4n3)cc2)c1	9% (active)
COc1ccc(-c2cc3nc(-c4ccccc4)cc(C(F)(F)F)n3n2)cc1	58% (inactive)
COc1ccc(OC)c(NC(=O)c2cc(C3CC3)nc3c2c(C)nn3-c2ccc(C)cc2)c1	64% (inactive)

Compound	survival
CCN1C(=O)c2ccccc2Sc2ccc(NC(=O)COc3ccc(Cl)cc3)cc21	91% (inactive)
COCCN=Cc1c(NCCOC)nc2ccccn2c1=O	103% (inactive)
CC(C)c1ccc(N2C(=O)N(Cc3ccccc3Cl)c3ccccc3S2(=O)=O)cc1	86% (inactive)
CCOc1ccc(NC(=O)CSc2ncc(S(=O)(=O)c3ccc(F)c(C)c3)c(=O)[nH]2)cc1	58% (inactive)
COc1ccc(CNC(=O)c2nc(SCc3ccc(C)cc3)ncc2Cl)cc1	67% (inactive)
COc1ccc(CCNC(=O)c2cc3c(=O)n4cccc(C)c4nc3n2C)cc1	67% (inactive)
CCOc1ccccc1C(=O)Nc1cc2c(cc1N1CCOCC1)n(C)c(=O)n2C	77% (inactive)
CCOC(=O)C1CCCN(C(=O)c2c(C)nn(-c3ccc(F)cc3)c2-n2cccc2)C1 (stereo not given)	113% (inactive)
O=C(COc1ccc(Cl)cc1)Nc1ccc(-c2nc3ccccc3s2)c(O)c1	68% (inactive)
CCOc1nc(-c2ccc(C)cc2)ccc1-c1noc(-c2ccccc2F)n1	54% (inactive)
COc1cc2c(-c3ccccc3Cl)nc3c(c(C)nn3-c3ccccc3)c2cc1OC	57% (inactive)
Cc1cc(Cl)ccc1NC(=O)CCn1nc(C)c2c(C)n(-c3ccccc3)nc2c1=O	72% (inactive)
CCOC(=O)CSc1nc2cc3c(cc2c(=O)n1CCCCCC(=O)NCc1ccc(OC)cc1)OCO3	72% (inactive)
CC(C)OCCCn1c(=O)c2ccccc2n2c(-c3ccc(F)cc3)nnc12	98% (inactive)
Cc1cc(=O)n(Cc2c(F)cccc2Cl)c2c1c(C)nn2-c1cccc(F)c1	77% (inactive)
O=C1CC(c2ccccc2)Cc2[nH]c(=O)c(-c3nc(-c4ccc(F)cc4)cs3)cc21 (stereo not given)	154% (inactive)
CC1Cc2ccccc2N1S(=O)(=O)c1nnc(NC(=O)c2ccccc2)s1 (stereo not given)	12% (active)
CCOc1ccccc1CN1CCc2nc(N3CCN(c4ccccc4F)CC3)ncc2C1	-4% (active)
COc1ccc(S(=O)(=O)c2c(C)c(NS(=O)(=O)c3ccccc3)cc(C)c2O)cc1	67% (inactive)
CC(=O)N1CCC(N(Cc2ccco2)C(=O)Nc2ccc(C)c(Cl)c2)CC1	128% (inactive)
CS(=O)(=O)N1CCc2cc(C(=O)Nc3ccc(C(F)(F)F)cc3)ccc21	76% (inactive)
Cc1ccc(-c2csc(NC3OC(=O)c4c#cccc43)n2)cc1 (stereo not given)	94% (inactive)
COCCN(C(=O)c1ccccc1)c1nnc(-c2ccncc2)s1	94% (inactive)
CCOC(=O)c1cc(OC(=O)c2ccc(C)cc2)n(-c2ccccc2)n1	137% (inactive)
Fc1ccccc1OCc1nc(-c2ccc(-n3cccc3)cc2)no1	75% (inactive)
